# Laboratory results reported in PubChem BioAssay (Tox21).
# Values without a mark were called inactive. Records with an inconclusive call do not appear. Where a call stands in place of a potency, no number is given. Active and inactive are the calls of the source. Unless noted, calls come from the whole dose curve; as a rule, active = well fitted curve in the direction sought with a large enough effect in the repeat runs; inconclusive = weak or mixed curves; inactive = no such curve, though single readings can be large; an effect the other way counts as inactive or inconclusive.
# Tests used:
# [1] = qHTS assay for small molecule agonists of the p53 signaling pathway (AID 651631; calls by dose curve; note: nearly all actives have a fitted effect of over 15% in size; note: potency is the fitted concentration of half-maximal effect)
# How it was run: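 HCT-116 p53RE-bla reporter line, 16 h compound treatment at 37 °C, then fluorescence after 2 h with B/G FRET substrate.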
# [2] = qHTS assay for small molecules that induce genotoxicity in human embryonic kidney cells expressing luciferase-tagged ATAD5 (AID 651632); note: nearly all actives have a fitted effect of over 15% in size
# How it was run: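 Genotoxicity read-out via ATAD5-luciferase: HEK293T cells, 16 hr compound incubation at 37C, Amplite detection.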
# [3] = qHTS assay for small molecule agonists of the p53 signaling pathway - cell viability (AID 651633; calls by dose curve; note: nearly all actives have a fitted effect of over 30% in size; note: potency is the fitted concentration of half-maximal effect)
# How it was run: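 p53RE-bla cells, seeded at 4,000 per well and rested 5 h at 37 C/5% CO2, received compounds in DMSO for 16 h at 37 C. CellTiter-Glo was then added, and luminescence was read after 30 min at room temperature to gauge cytotoxicity.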
# [4] = qHTS assay for small molecules that induce genotoxicity in human embryonic kidney cells expressing luciferase-tagged ATAD5 - cell viability (AID 651634; calls by dose curve; note: nearly all actives have a fitted effect of over 25% in size)
# How it was run: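 Live-cell protease activity (CellTiter-Fluor, fluorescence) indicates viability. HEK293T cells with luciferase-tagged ATAD5; 15.5 hr compound treatment at 37C.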
# [5] = qHTS assay for small molecule disruptors of the mitochondrial membrane potential - cell viability (AID 720634; calls by dose curve;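 note: human HepG2 liver cancer cells; series mostly up to about 83 µM; nearly all actives have a fitted effect of over 20% in size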)
# How it was run: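 Human hepatoma HepG2 cells were treated for 1 hr with test chemicals, then given m-MPI dye and CellTiter-Glo. Cell viability reflects luminescence proportional to cellular ATP.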
# [6] = qHTS assay for small molecule disruptors of the mitochondrial membrane potential (AID 720635)
# How it was run: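 HepG2 cells (2,000/well) attached overnight at 37C, then took compound for 1 hr at 37C, 5% CO2. Mito-MPS dye was added for 30 min; fluorescence was read at 490/535 nm (monomers) and 540/590 nm (aggregates).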
# [7] = qHTS assay to test for compound auto fluorescence at 590 nm (red) in HepG2 cells (AID 720674)
# How it was run: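 Rose Bengal sodium served as the red fluorophore standard. HepG2 monolayers (overnight attachment, MEM with 10% FBS) were exposed to test compounds for 1 hr at 37 C and read at Ex 540/Em 590 nm.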
# [8] = qHTS assay to test for compound auto fluorescence at 535 nm (green) in HepG2 cells (AID 720675)
# [9] = qHTS assay to test for compound auto fluorescence at 460 nm (blue) in HEK293 cells (AID 720678); note: potency is the fitted concentration of half-maximal effect
# How it was run: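 HEK293, 2,000 cells/well, 10% dialyzed FBS; attach 4-5 hr 37C; pin compound or DMSO; o/n 37C/5% CO2; fluorescence 405/460 nm; triamterene-equivalent units.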
# [10] = qHTS assay to test for compound auto fluorescence at 590 nm (red) in HEK293 cells (AID 720679)
# How it was run: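 Intensity at 540nm excitation and 590nm emission is reported as Rose Bengal sodium-equivalent autofluorescence. Measurements followed overnight exposure (37C, 5% CO2) of HEK293 cells, 2,000 per well, to 23 nL compound.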
# Tags give direction and shape of the fitted curve or compound fluorescence and quenching.
SMILES,Potency [1],Potency [2],Potency [3],Potency [4],Potency [5],Potency [6],outcome [7],outcome [8],Potency [9],outcome [10],"fluorescence, relative to Rose Bengal [7]","fluorescence, % of fluorescein control [8]","fluorescence, % of triamterene [9]","fluorescence, % of fluorescent control [10]"
CC(=O)O[C@H](CC(=O)[O-])C[N+](C)(C)C,inactive,inactive,inactive,inactive,inactive,inactive,inactive,inactive,inactive,inactive,–,–,–,–
COc1cccc(Br)c1,inactive,inactive,inactive,inactive,inactive,inactive,inactive,inactive,inactive,inactive,–,–,–,–
CC(C)[N+](C)(C)CC(O)COc1cccc2ccccc12 (stereo unspecified),inactive,inactive,inactive,inactive,inactive,inactive,inactive,inactive,inactive,inactive,–,–,–,–
Nc1ccc2cc(S(=O)(=O)O)ccc2c1,inactive,inactive,inactive,inactive,inactive,inactive,inactive,inactive,31.6 µM [fluorescent] (active),–,–,–,–,–
CCCCCCCCCCCCCCCCCC(=O)OCCCCCCCCCCCCCC(C)C,inactive,inactive,inactive,inactive,inactive,inactive,inactive,inactive,inactive,inactive,–,–,–,–
NC1CCN(c2cccc(Cl)n2)CC1,inactive,inactive,inactive,inactive,inactive,inactive,inactive,inactive,inactive,inactive,–,–,–,–
CC12CCC(CC1=O)C2(C)C (stereo unspecified),inactive,inactive,inactive,inactive,inactive,inactive,inactive,inactive,inactive,–,–,–,–,–
OCCN1C[C@H](O)[C@@H](O)[C@H](O)[C@H]1CO,inactive,inactive,inactive,inactive,inactive,inactive,inactive,inactive,inactive,inactive,–,–,–,–
C[N+](C)(C)CC[N+]1(C)Cc2c(Cl)c(Cl)c(Cl)c(Cl)c2C1,inactive,inactive,inactive,inactive,inactive,inactive,inactive,inactive,inactive,inactive,–,–,–,–
Nc1nc2c(ncn2CCC(CO)CO)c(=O)[nH]1,inactive,inactive,inactive,inactive,inactive,inactive,inactive,inactive,inactive,inactive,–,–,–,–
CC(C)CCCCCCN,inactive,inactive,inactive,inactive,inactive,inactive,inactive,inactive,inactive,inactive,–,–,–,–
N#CCc1ccccc1[N+](=O)[O-],inactive,inactive,inactive,inactive,inactive,inactive,inactive,inactive,inactive,–,–,–,–,–
CCCc1ccc(N)cc1,inactive,inactive,inactive,inactive,inactive,inactive,inactive,inactive,inactive,inactive,–,–,–,–
C=CCn1c(=O)n([C@@H]2O[C@H](CO)[C@@H](O)[C@H]2O)c2nc(N)[nH]c(=O)c21,inactive,inactive,inactive,inactive,inactive,inactive,inactive,inactive,inactive,inactive,–,–,–,–
OC1OC[C@@H](O)[C@H](O)[C@H]1O (stereo partly specified),inactive,inactive,inactive,inactive,inactive,–,inactive,inactive,inactive,–,–,–,–,–
COC(C(=O)O)c1ccccc1 (stereo unspecified),inactive,inactive,inactive,inactive,inactive,inactive,inactive,inactive,–,inactive,–,–,–,–
COCCOC(=O)CC#N,inactive,inactive,inactive,inactive,inactive,–,inactive,inactive,inactive,inactive,–,–,–,–
C[C@H]1O[C@@H](n2cc(F)c(=O)[nH]c2=O)[C@H](O)[C@@H]1O,21.1 µM (active),inactive,8.41 µM (active),inactive,inactive,–,inactive,inactive,inactive,inactive,–,–,–,–
CO[Si](OC)(OC)OC,inactive,inactive,inactive,inactive,inactive,–,inactive,inactive,inactive,–,–,–,–,–
NC(=O)c1ncn([C@@H]2O[C@H](CO)[C@@H](O)[C@H]2O)c1O,inactive,inactive,inactive,inactive,inactive,inactive,inactive,inactive,inactive,inactive,–,–,–,–
COC[C@H](c1ccc(C(F)(F)F)cc1)N1CCN(C2(C)CCN(C(=O)c3c(C)ncnc3C)CC2)C[C@H]1C,inactive,inactive,inactive,inactive,inactive,–,inactive,inactive,inactive,inactive,–,–,–,–
Fc1ccccc1-c1ccccc1,inactive,inactive,inactive,inactive,inactive,–,inactive,inactive,inactive,–,–,–,–,–
C[C@H](O)C(=O)Nc1c(I)c(C(=O)NC(CO)CO)c(I)c(C(=O)NC(CO)CO)c1I,inactive,inactive,inactive,inactive,inactive,–,–,–,–,–,0.0368% [at 18.6 µM],0.0325% [at 18.6 µM],-0.0154% [at 18.6 µM],0.0561% [at 18.6 µM]
